Rows were chosen to be rich in hits. Some 11% of all compounds tested hit in one or more screens of this group.
HP1b binding inh: HP1-beta chromodomain-methylated histone interaction inhibition; Potency, µM (doses to about 114 µM), for the others: top-dose activity change, negative = inhibition, usual class: inhibitors; AID 540317; P83916; actives 0.56% (n = 390,000); AlphaScreen HP1-beta / biotin-H3K9me3 peptide binding; further: nearly all actives have a fitted effect of over 70% in size
Target sequence (P83916 whole entry, looked up): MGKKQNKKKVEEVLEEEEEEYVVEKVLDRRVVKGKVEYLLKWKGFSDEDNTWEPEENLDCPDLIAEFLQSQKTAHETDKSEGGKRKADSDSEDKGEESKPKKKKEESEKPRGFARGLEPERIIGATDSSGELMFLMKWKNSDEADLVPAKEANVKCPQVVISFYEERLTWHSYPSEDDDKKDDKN
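Compound inhibition of the preformed complex between 50 nM HP1-beta and 50 nM biotinylated H3K9me3 peptide was read by AlphaScreen. Buffer was PBS pH 7.4 with 0.01% Tween-20. Incubations ran 30 min at room temperature, with 10 ug/mL donor/acceptor beads.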
JMJD2A Tudor: blocks the human JMJD2A Tudor domain; Potency, µM (titrated, usually from 114 µM), for the others: at the highest dose activity change, negative = inhibition, hits mostly inhibitors; AlphaScreen JMJD2A-Tudor / H3K4me3 peptide binding; actives 4.4% (n = 390,000); O75164; further: on the % scale 0 is the no-effect control and ±100 the full control effect; nearly all actives have a fitted effect of over 50% in size
PLK1 PBD inh: blocks phosphopeptide binding to human PLK1 polo-box domain; Plk1 PBD binding of FITC phosphopeptide, fluorescence polarization; Potency, µM, for inactives: max response, negative = inhibition, hits mostly inhibitors; actives 2.8% (n = 360,000); AID 720504; further: series mostly up to about 57 µM; on the % scale 0 is the no-effect control and ±100 the full control effect; nearly all actives have a fitted effect of over 65% in size
VDR inh: blocks the human vitamin D receptor. P11473. VDR-SRC2-3 peptide fluorescence polarization, 2 h. Potency, µM, for inactives: max response, negative = inhibition, actives largely listed as inhibitors. actives 0.93% (n = 400,000); further: on the % scale 0 is the no-effect control and ±100 the full control effect
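VDR–SRC2-3 interaction, FP format. Cmpds 23 nl via pintool, brief spin, 2 h ambient incubation.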
BAZ2B inh: BAZ2B (human) inhibition | AlphaScreen BAZ2B-H3K14Ac peptide displacement | Potency, µM (series often up to 114 µM), for inactives: at the highest dose activity change, negative = inhibition, most hits filed as inhibitors | actives 4.4% (n = 360,000) | AID 504333; further: on the % scale 0 is the no-effect control and ±100 the full control effect; nearly all actives have a fitted effect of over 60% in size
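In this displacement format the biotinylated H3(5-23) peptide acetylated at Lys14 serves as ligand at 50 nM, with BAZ2B at 50 nM in PBS pH 7.4 containing 0.01% Tween-20. Donor and acceptor beads are 10 ug/mL final.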
G9a block: G9a (human) methyltransferase inhibition; Q96KQ7; G9a H3K9 monomethylation, AlphaScreen, 2 h; Potency, µM (series often up to 102 µM), for the others: top-dose activity, negative = inhibition, hits mostly inhibitors; actives 8.8% (n = 350,000); AID 504332; further: on the % scale 0 is the no-effect control and ±100 the full control effect; nearly all actives have a fitted effect of over 75% in size
Target sequence (Q96KQ7 913-1193 limits assumed): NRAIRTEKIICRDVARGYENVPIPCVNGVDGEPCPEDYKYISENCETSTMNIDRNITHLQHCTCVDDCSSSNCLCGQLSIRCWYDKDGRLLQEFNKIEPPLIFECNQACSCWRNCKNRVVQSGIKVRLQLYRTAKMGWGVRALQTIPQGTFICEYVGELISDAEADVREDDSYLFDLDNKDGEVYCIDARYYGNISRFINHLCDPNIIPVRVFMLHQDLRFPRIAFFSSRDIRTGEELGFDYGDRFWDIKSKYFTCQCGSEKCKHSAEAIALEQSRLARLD
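Using a bead-based AlphaScreen, monomethylated H3K9 product from 2 h room-temperature reactions (G9a 20 nM, peptide 500 nM, SAM 20 uM) was detected with 0.5 ug/mL rabbit anti-H3K9me1 antibody.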
Active calls of the source: *; ? = inconclusive; · = not tested or not shown; [ ] = remark or other dose. The call rests on the fitted dose curve; in most records, active means well fitted curve in the direction sought with a large enough effect; inconclusive means small, poorly fitted or top-dose-only effect, or another doubt; inactive means no such curve, though single readings can be large; an effect the other way counts as inactive or inconclusive. Potency means the concentration at half of the fitted maximal effect.

SMILES	HP1b binding inh	JMJD2A Tudor	PLK1 PBD inh	VDR inh	BAZ2B inh	G9a block
CN(C)S(=O)(=O)c1cccc(NC(=O)COC(=O)c2cc3ccccc3oc2=O)c1	25%	-11%	-23%	20%	18%	79µM*
Cc1cccc(C)c1NC(=O)CCS(=O)(=O)c1ccc(Br)cc1	23%	-9%	-5%	7%	0%	7%
S=c1[nH]nc(Cc2c[nH]c3ccccc23)o1	13%	79µM*	-15%	-11%	-4%	1.6µM*
Oc1ccc(/C=N/Nc2ccnc3cc(Cl)ccc23)c(O)c1O	-37%[57 µM]	?	2.1µM*	-10%	45µM*	22µM*
Cc1cccc(-c2noc(-c3ccc(N4CCN(C)CC4)c([N+](=O)[O-])c3)n2)c1	51%	-10%	·	18%	-1%	-27%[59 µM]
CCc1nnc(NC(=O)CN2CCN(c3ccccc3F)CC2)s1	45%	-30%	-30%	-12%	-36%	50µM*
CN1CCN(c2ccc(NC(=S)NC(=O)c3cccc4c(Br)cccc34)cc2)CC1	8%	-32%	-1%	-1%	?	6.3µM*
CCC[N+](CC#CCO)(CC#Cc1ccccc1)CCC	16%	3%	0%	5%	-3%	4%
CC1=NN(C(N)=S)C(=O)C1N=Nc1ccc([N+](=O)[O-])cc1 (stereo unspecified)	?	?	-7%	-10%	-34%	79µM*
CCN1CCN(c2ccc(S(=O)(=O)N3CCCCC3)cc2NC(=O)CC(C)c2ccccc2)CC1 (stereo unspecified)	-1%	-29%	-4%	-14%	-8%	50µM*
CN(C)c1ccc(-c2nccc(NCc3cccs3)n2)cc1	·	·	·	-20%	·	17%[0.501 µM]
Cc1cccnc1NC(=S)Nc1ncccc1C	25%	-3%	-11%	7%	4%	20%[2.33 µM]
CC(C)(C)C(=O)CNCC(=O)C(C)(C)C	48%	2%	0%	-15%	-6%	40µM*
CCCCc1ccc(/C=C(\C#N)C(N)=S)s1	25µM*	35µM*	-16%	9%	45µM*	35µM*
Cc1ccc(C)c(NC(=O)CSc2nncn2C)c1	15%	10%	-21%	-15%	6%	31%
O=C1CC(N2CCCc3ccccc32)C(=O)N1c1ccccc1 (stereo unspecified)	47%	4%	-2%	21%	3%	40µM*
COc1ccc(C2=NN(C(C#N)c3ccc(OC)c(OC)c3)C(c3ccccc3)C2)cc1 (stereo unspecified)	101%	7%	-5%	4%	58%	?
CO/N=C(/C(=O)N[C@@H]1C(=O)N2C(C(=O)O)=C(CSc3cnns3)CS[C@H]12)c1csc(N)n1	·	·	·	35µM*	·	?
CC1(C(=O)NS(=O)(=O)c2cccs2)CCN1C(=O)C1CCCCC1 (stereo unspecified)	·	·	-6%	·	·	·
Cc1[nH]c2ccccc2c1/C=N/NC(=O)c1cc(C(C)(C)C)[nH]n1	-4%	-23%	-12%	0%	71µM*	·
COC1=C(OC)C(=O)C(CCCCCCCCCCO)=C(C)C1=O	·	·	·	45µM*	50µM*	?
CCc1nnc(NC(=O)c2cc(-c3ccncc3)nc3ccccc23)s1	53%	-21%	-18%	0%	-23%	?
O=C(N=Nc1c(O)[nH]c2ccc(Cl)cc12)c1cc(-c2cccs2)nc2ccccc12	32%	-5%	-5%	-9%	-3%	16%[59 µM]
COc1cc(NC(=O)CN(C)S(=O)(=O)c2ccc3c(c2)CCCC(=O)N3)cc(OC)c1OC	27%	-9%	·	6%	5%[57.1 µM]	-29%[59 µM]
CCOc1ccc(-c2c(=O)n(OCc3ccc([N+](=O)[O-])cc3)c3ccccc3[n+]2[O-])cc1	·	·	·	·	22%	1%[59 µM]
SMILES	HP1b binding inh	JMJD2A Tudor	PLK1 PBD inh	VDR inh	BAZ2B inh	G9a block
Cc1ccccc1C1CC(=O)Oc2cc(O)ccc21 (stereo unspecified)	8%	-26%	17µM*	-7%	·	1%
CCN(CC)c1ccc(/C=C/C(=O)c2ccc(Br)cc2)cc1	392%	157%	-53%	-30%	181%	291%
CCn1c(SCC(=O)Nc2ccccc2C(=O)OC)nc2c1c(=O)n(C)c(=O)n2C	·	·	·	·	2%	28µM*
CCN(CC)CCCNC(=O)CN1N=C(c2ccccc2)CCC1=O	10%	-4%	·	-1%	8%	?
O=C(Nc1cnc(N2CCC(N3CCCCC3)CC2)c(C(=O)O)c1)c1ccc(Br)cc1	-3%	79µM*	·	1%	?	?
O=[N+]([O-])c1cccc(-c2nc(Oc3ccc(Cl)cc3)c3ccccc3n2)c1	·	·	·	·	?	11µM*
CCc1n[nH]c(=S)n1/N=C/c1ccc(NC(C)=O)cc1	-24%	5µM*	?	-10%	?	8.9µM*
Fc1cccc(Cl)c1/C=N/Nc1ccccn1	28%	-8%	-24%	-11%	-12%	-11%
Cn1cccc1/C=C1\CCC/C(=C\c2cccn2C)C1=O	22µM*	56µM*	22%	-18%	22µM*	?
COc1cc2c(cc1OC)C1=C(C#N)CCC(=O)N1CC2	50%	-7%	-10%	-1%	10%	14%[59 µM]
Cc1ccc(NC(=S)N/N=C/c2c(C)[nH]c3ccccc23)cc1	?	45µM*	0%	7%	45µM*	50µM*
C=CCn1c(O)c(N=NC(=S)Nc2cccc(OC)c2)c2ccccc21	?	?	1%	-16%	7.9µM*	28µM*
NS(=O)(=O)c1ccc(-c2ccc(/C=C3\C(=O)Nc4cc(Cl)ccc43)o2)cc1	10%	-30%	-1%	18%	56µM*	11µM*
COc1cc(/C=N/O)ccc1Oc1ccc([N+](=O)[O-])cc1[N+](=O)[O-]	4%	?	-28%	-10%	?	?
C=C(C)Cn1c(SCC(=O)N/N=C/c2cccc(O)c2)nc2ccccc2c1=O	16%	-12%	-7%	-2%	-8%	-1%[59 µM]
O=C(CCc1nc(-c2cccs2)no1)Nc1cccc([N+](=O)[O-])c1	22%	-17%	·	0%	-23%	-26%[59 µM]
Cn1cccc1-c1cc(C(=O)O)[nH]n1	33%	-7%	0%	12%	?	50µM*
c1ccc(N2CCN(Cc3cn4ccccc4n3)CC2)cc1	59%	-16%	-7%	-1%	-24%	·
CC(=O)CC1(O)C(=O)N(Cc2ccccc2)c2ccccc21 (stereo unspecified)	?	-32%[57.1 µM]	27µM*	-24%	5%	12%
O=C1Nc2cc(C(=O)NCCN3CCCCCC3)ccc2S/C1=C\c1ccccc1	-13%	?	-8%	7%	?	45µM*
